Measurements reported in PubChem BioAssay AID1159580 (chemical genetic matrix, 2015).
In all, about 5,500 compounds went through this assay and about 2,000 (36%) were called active. Roughly 18% stayed inconclusive and do not appear here. No stated cut-off is given here; in the data, active means normalized growth mostly below about 0.91 (no sharp cut-off); inconclusive means no clear call, values can overlap the other calls; inactive means mostly above about 0.92. Some of the results follow.

Experiment: chemical genetic growth profiling, strain panel (AID 1159580);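 further: tested at 20 µM; growth read once vehicle control cultures reached saturation at 30 °C; 1 = growth at the plate median or of vehicle wells; lower values mean less growth of the strain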
Conditions: growth OD

Measured: normalized growth

Nc1cc(-c2ccc(Cl)cc2)nc(N)n1
inactive: S. cerevisiae deletion strains, locus YAL013W, strain DEP1, active compounds read low 0.997 | S. cerevisiae deletion strains, locus YBR229C, strain ROT2, active compounds read low 0.991 | S. cerevisiae deletion strains, locus YDL101C, strain DUN1, active compounds read low 0.995 | S. cerevisiae deletion strains, locus YDL134C, strain PPH21, active compounds read low 0.959 | S. cerevisiae deletion strains, locus YDR150W, strain NUM1, active compounds read low 1.02 | S. cerevisiae deletion strains, locus YEL061C, strain CIN8, active compounds read low 0.995 | S. cerevisiae deletion strains, locus YGR078C, strain PAC10, active compounds read low 0.999 | S. cerevisiae deletion strains, locus YHR030C, strain SLT2, active compounds read low 0.963 | S. cerevisiae deletion strains, locus YHR087W, strain rtc3, active compounds read low 0.993 | S. cerevisiae deletion strains, locus YJL187C, strain SWE1, active compounds read low 1 | S. cerevisiae deletion strains, locus YJR043C, strain POL32, active compounds read low 0.982 | S. cerevisiae deletion strains, locus YJR075W, strain HOC1, active compounds read low 0.972 | S. cerevisiae deletion strains, locus YKL190W, strain CNB1, active compounds read low 0.965 | S. cerevisiae deletion strains, locus YLR039C, strain RIC1, active compounds read low 0.914 | S. cerevisiae deletion strains, locus YLR058C, strain SHM2 (second series), active compounds read low 0.993 | S. cerevisiae deletion strains, locus YLR085C, strain ARP6, active compounds read low 1.02 | S. cerevisiae deletion strains, locus YLR262C, strain YPT6, active compounds read low 0.85 | S. cerevisiae deletion strains, locus YML094W, strain GIM5, active compounds read low 1.03 | S. cerevisiae deletion strains, locus YMR219W, strain ESC1, active compounds read low 0.991 | S. cerevisiae deletion strains, locus YMR263W, strain SAP30, active compounds read low 0.996 | S. cerevisiae deletion strains, locus YNL153C, strain GIM3, active compounds read low 0.992 | S. cerevisiae deletion strains, locus YNL298W, strain CLA4 (second series), active compounds read low 0.992 | S. cerevisiae deletion strains, locus YNL322C, strain KRE1, active compounds read low 0.99 | S. cerevisiae deletion strains, locus YNR030W, strain Alg12, active compounds read low 1 | S. cerevisiae deletion strains, locus YOL006C, strain TOP1, active compounds read low 0.944 | S. cerevisiae deletion strains, locus YPL055C, strain LGE1, active compounds read low 1.02 | S. cerevisiae deletion strains, locus YPL241C, strain CIN2, active compounds read low 0.995 | S. cerevisiae deletion strains, locus YPR135W, strain CTF4, active compounds read low 0.939 | S. cerevisiae strains, strain wild type, active compounds read low 0.966
